Screens deposited in PubChem BioAssay by Johns Hopkins Ion Channel Center.
Hits are enriched below; roughly 1.6% of the tested compounds scored in any of these assays.
KCNQ2 enhance: potentiators of rat KCNQ2 potassium channel; O88943; CHO-K1 KCNQ2, FluxOR thallium flux fluorescence; hits give high values; B-score at 10 µM; 0.54% of 310,000 active; AID 2239;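 active = fluorescence ratio B-score at least 3 SD of library B-scores, with initial fluorescence B-score within 3 of them, cut at about 5.3 in these data; same plate scores as AID 2156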;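 also: B-score of peak minus minimum over baseline fluorescence ratio after K+ and Tl+ stimulus; positive B-score means potentiation of KCNQ2 with more thallium influx and brighter signal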
KCNQ2 block: inhibitors of rat KCNQ2 potassium channel. O88943. CHO-K1 KCNQ2, FluxOR thallium flux, 20 min; hits give low values. B-score at 10 µM. 1.1% of 310,000 active. AID 2156;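 active = fluorescence ratio B-score at most minus 3 library SDs, with starting brightness B-score within 2 library SDs, cut at about -5.5 in these data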
Kir21 confirm: confirmation of mouse Kir2.1 potassium channel inhibitors; shares compounds with KCNQ2 enhance; Tl flux remaining, % of negative control (hits give low values), % at 10 µM; 41% of 2,300 active; AID 2032; Kir2.1-expressing cells, FluxOR thallium flux fluorescence; hits give low values;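 active = Primary-screen hit whose thallium flux fell at least 3 control SD below untreated wells in both duplicates, with normal baseline fluorescence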;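 also: 0% = blank wells without stimulus and 100% = stimulated no-compound controls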
HEK293 ctr: alters thallium flux in parental HEK293 cells, Kir2.1 counter-screen; shares compounds with KCNQ2 enhance; 19% of 2,300 active; FluxOR signal as % of negative control (100 = no effect), % at 10 µM; AID 2105; FluxOR thallium flux fluorescence; 0% = unstimulated blank wells;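 active = dye signal at least 3 control SD above or below untreated wells in both duplicates, raw fluorescence within 3, either direction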;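 also: percent is based on the flux ratio of peak minus minimum fluorescence over baseline F0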
CHO-K1 Tl ctr: parental CHO-K1 activity in KCNQ2 potentiator counter-screen; shares compounds with KCNQ2 enhance; 43% of 1,200 active; AID 2282; activity increase over 3SD of controls, % at 10 µM; parental CHO-K1 cells, FluxOR thallium flux fluorescence; zero = vehicle mean+3SD, 100% = vehicle-minus-blank window;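 active = signal rise of at least 3 SD above the untreated control mean, in both duplicate wells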;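 also: counter screen of KCNQ2 potentiator hits so any rise reflects channel-independent effects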
KCNQ1 pot spec: tests whether KCNQ2 potentiators also act on human KCNQ1; shares compounds with KCNQ2 enhance; CHO KCNQ1 stable, FluxOR thallium flux fluorescence; beyond 3SD, as % of vehicle-control signal; activation over 3SD threshold, % at 10 µM; 28% of 1,200 active; AID 2283;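 active = fluorescence ratio rise of at least 3 SD of vehicle wells above their mean, in both replicate wells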;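 also: 0% = vehicle mean plus 3 SD and 100% = vehicle minus unstimulated blank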
KCNQ2 pot conf: confirmation of rat KCNQ2 potassium channel potentiators. potentiation, less the hit threshold, % at 10 µM. shares compounds with KCNQ2 enhance. 68% of 1,200 active. CHO-KCNQ2 cells, FluxOR thallium flux fluorescence;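 active = fluorescence ratio rising 3 SD or more over the vehicle control mean in both replicates, plus primary screen hit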;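 also: peak minus minimum thallium fluorescence divided by baseline after K/Tl stimulus; 0% = vehicle mean plus 3 SD and 100% = vehicle minus unstimulated blank difference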
Kir21 spec: tests whether KCNQ2 potentiators also affect mouse Kir2.1 | shares compounds with KCNQ2 enhance | 2% of 1,200 active | AID 2345 | HEK293 Kir2.1, FluxOR thallium flux fluorescence | activity over 3SD threshold, % at 10 µM;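 active = fluorescence ratio rise of at least 3 SD above the vehicle-control mean, seen in both replicates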;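 also: 0% = vehicle mean plus 3 SD and 100% = vehicle minus no-stimulus blank window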
KCNQ2 W236L MoA: KCNQ2 potentiators acting on retigabine-insensitive rat KCNQ2 W236L mutant | current increase over 3SD of negative controls (%), hits give high values, % at 25 µM | 10% of 940 active | AID 2558 | shares compounds with KCNQ2 enhance | CHO KCNQ2-W236L, automated patch clamp current;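 active = current increase at least 3 SD of the untreated controls above them in both duplicate recordings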
Target sequence (O88943 whole entry W236L, looked up): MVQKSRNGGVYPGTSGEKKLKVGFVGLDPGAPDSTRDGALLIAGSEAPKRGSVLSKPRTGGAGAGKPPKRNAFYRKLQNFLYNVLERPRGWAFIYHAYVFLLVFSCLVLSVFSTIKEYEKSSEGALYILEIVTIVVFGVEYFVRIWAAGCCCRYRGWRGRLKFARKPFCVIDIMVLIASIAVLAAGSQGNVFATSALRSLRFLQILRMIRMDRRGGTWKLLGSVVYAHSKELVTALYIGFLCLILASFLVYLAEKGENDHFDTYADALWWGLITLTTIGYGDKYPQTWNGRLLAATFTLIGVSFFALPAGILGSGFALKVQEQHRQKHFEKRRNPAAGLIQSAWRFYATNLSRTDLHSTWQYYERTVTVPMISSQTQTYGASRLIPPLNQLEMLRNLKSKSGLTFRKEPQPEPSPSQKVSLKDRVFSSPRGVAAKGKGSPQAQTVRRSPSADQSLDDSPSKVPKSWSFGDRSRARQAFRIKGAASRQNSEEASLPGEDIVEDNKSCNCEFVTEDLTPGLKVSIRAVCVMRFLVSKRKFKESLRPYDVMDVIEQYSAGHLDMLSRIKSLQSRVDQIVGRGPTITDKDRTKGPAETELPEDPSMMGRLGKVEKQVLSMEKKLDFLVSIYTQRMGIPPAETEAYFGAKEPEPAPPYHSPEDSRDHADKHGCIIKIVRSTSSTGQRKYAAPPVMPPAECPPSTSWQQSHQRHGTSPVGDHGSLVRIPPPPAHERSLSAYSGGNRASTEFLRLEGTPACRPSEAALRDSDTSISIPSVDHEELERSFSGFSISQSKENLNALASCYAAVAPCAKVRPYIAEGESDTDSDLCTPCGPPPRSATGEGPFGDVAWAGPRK
The depositor's hits bear a star; i = inactive; · = no result shown.

SMILES	KCNQ2 enhance	KCNQ2 block	Kir21 confirm	HEK293 ctr	others
COC(=O)C1CCN(C(=O)[C@H](C)NC(=O)C2CC(=O)N(c3ccc(F)cc3)C2)CC1 (stereo not given in full)	0.79	i	·	·
Cc1ccc(COc2ccc(/C=N/O)cc2)cc1	·	i	·	·
CCN(CC)C(=O)Cn1cnc2sc(C(=O)NCCCN3CCOCC3)c(C)c2c1=O	0.12	i	·	·
COc1ccc(NC(=O)CS(=O)(=O)c2cn(CC(=O)N3CCOCC3)c3ccccc23)cc1	1.2	i	·	·
COc1ccc(CCC(C)NCc2ccccc2OC)cc1 (stereo not given)	1	i	·	·
CC(=O)Nc1ccc(NCN2C(=O)C3C4CCC(C4)C3C2=O)cc1 (stereo not given)	1.2	i	·	·
COc1ccc(CN2C(=O)CN=C2Nc2cc(C)ccc2C)cc1	15*	i	i	i	CHO-K1 Tl ctr=0.6*;KCNQ1 pot spec=9.2*;KCNQ2 pot conf=-33;Kir21 spec=-41
COc1ccc(NC(=O)c2cnc(SC)nc2)cc1	·	i	·	·
Cc1cccc(N(C)S(=O)(=O)c2c[nH]c3ccc([N+](=O)[O-])cc23)c1	0.03	i	·	·
COC(=O)c1cc(C(=O)NCc2ccc3c(c2)OCO3)cc([N+](=O)[O-])c1	2.2	i	·	·
O=C(CP(=O)(c1ccccc1)c1ccccc1)N/N=C/c1cc(Br)cc(Br)c1O	0.74	i	·	·
Cc1ccc2c(c1)c1c3n2CCN(C(=O)CN2CCN(C)CC2)C3CCC1 (stereo not given)	·	i	·	·
CCCc1ccc(C(C)NC(=S)NC2CCCCC2)cc1 (stereo not given)	23*	i	i	i	CHO-K1 Tl ctr=-15;KCNQ1 pot spec=0.9*;KCNQ2 pot conf=39*;Kir21 spec=-33;KCNQ2 W236L MoA=i
CC(C)(C)C1=NN(C(=O)c2ccccc2)C(O)(C(C)(C)C)C1 (stereo not given)	·	i	·	·
Cc1ccc(NC(=O)C2CCCO2)cc1[N+](=O)[O-] (stereo not given)	0.03	i	·	·
CCN1CCN(c2oc(COc3ccc(Cl)cc3)nc2C#N)CC1	·	i	·	·
Cc1ccc(C2CC2C(=O)NNC(=S)Nc2cccc(C)c2)cc1 (stereo not given)	9.2*	i	i	i	CHO-K1 Tl ctr=-4;KCNQ1 pot spec=-12;KCNQ2 pot conf=64*;Kir21 spec=-54;KCNQ2 W236L MoA=i
Cc1[nH]c2ccccc2c1SCC(=O)N1CCCc2ccccc21	·	i	54%*	i
O=C(c1c(Cl)cccc1Cl)N1CCN(c2ncccn2)CC1	·	i	·	·
CCCCCCCn1c(=N)n(CC(O)c2ccco2)c2ccccc21 (stereo not given)	3.2	i	45%*	i
Cc1cc(C)c2nc(N3CCCC(C(=O)NC4CCCC4)C3)sc2c1 (stereo not given)	1.7	i	·	·
Cc1ccc(-c2[nH]ncc2CN2CCN(C(=O)c3cccs3)CC2)cc1C	·	i	·	·
Brc1cccc(CN2CCCCCC2)c1	0.57	i	·	·
Cc1nn(-c2ccccc2)c(Cl)c1/C=N/NC(=O)OC(C)(C)C	·	i	·	·
O=C(c1ccccc1SCc1ccc(F)cc1)N1CCOCC1	·	i	·	·
SMILES	KCNQ2 enhance	KCNQ2 block	Kir21 confirm	HEK293 ctr	others
COc1ccccc1CNC(=S)NCCc1ccccc1	·	i	·	·
Fc1cccc(Cn2ccc(-c3ccc4c(c3)OCO4)n2)c1	·	i	·	·
O=C(c1ccc(Br)cc1)N1CCN(Cc2ccccc2)CC1	·	i	·	·
O=C(CSc1ccccc1)N/N=C/c1ccccc1O	6*	i	i	i	CHO-K1 Tl ctr=-11;KCNQ1 pot spec=-14;KCNQ2 pot conf=25*;Kir21 spec=-30;KCNQ2 W236L MoA=i
Cc1ccc(Oc2ccccc2NC(=O)CN2C(=O)NC3(CCCC3)C2=O)cc1	6.3*	i	i	i	CHO-K1 Tl ctr=26*;KCNQ1 pot spec=22*;KCNQ2 pot conf=13*;Kir21 spec=-36;KCNQ2 W236L MoA=i
COc1ccccc1C(=O)NNC(=O)C(=O)Nc1ccc(C)c(Cl)c1	28*	i	i	312%*	CHO-K1 Tl ctr=78*;KCNQ1 pot spec=-9;KCNQ2 pot conf=54*;Kir21 spec=-27;KCNQ2 W236L MoA=i
Cc1cc(C)c(S(=O)(=O)NCc2cccs2)cc1C	·	i	·	·
COc1ccc(-c2csc3ncnc(N4CCN(S(=O)(=O)c5cccs5)CC4)c23)cc1	·	i	·	·
COc1cccc(CNC(=O)Cn2ncc3c(=O)oc4ccccc4c32)c1	0.47	i	·	·
O=C(NC(=S)Nc1cccc(Cl)c1N1CCCCC1)c1ccco1	8.3*	i	i	i	CHO-K1 Tl ctr=44*;KCNQ1 pot spec=-10;KCNQ2 pot conf=6.2*;Kir21 spec=-29;KCNQ2 W236L MoA=i
O=C(N/N=C/c1ccc(OCc2ccccc2)cc1)c1ccco1	0.07	i	·	·
CCOC(=O)C(NS(=O)(=O)c1ccc(Br)cc1)C(C)C (stereo not given)	0.59	i	42%*	i
Cc1ccc(NS(=O)(=O)c2cc(Br)cnc2N)c(Cl)c1	0.02	i	·	·
CCOc1ccccc1NC(=O)NC1(C(=O)N2CCN3CCCC3C2)CCCCC1 (stereo not given)	21*	i	i	i	CHO-K1 Tl ctr=-20;KCNQ1 pot spec=-13;KCNQ2 pot conf=-22;Kir21 spec=-39
CCCCn1c(=N)n(CC(O)COc2ccccc2)c2ccccc21 (stereo not given)	1	i	·	·
CCOC(=O)C(=O)Nc1nc(-c2ccccc2)c(-c2ccccc2)o1	·	i	·	·
CCN(Cc1ccccc1)C(=S)NC(=O)c1ccccc1Br	8.6*	i	i	418%*	CHO-K1 Tl ctr=-16;KCNQ1 pot spec=52*;KCNQ2 pot conf=46*;Kir21 spec=-23;KCNQ2 W236L MoA=i
Cc1c(C(=O)OCC(=O)N2CCC(C)CC2)oc2ccccc12	11*	i	i	i	CHO-K1 Tl ctr=14*;KCNQ1 pot spec=-5;KCNQ2 pot conf=17*;Kir21 spec=-32;KCNQ2 W236L MoA=i
O=C(CNCC1CCCCC1)Nc1ccc(OC(F)(F)F)cc1	15*	i	i	i	CHO-K1 Tl ctr=0.6*;KCNQ1 pot spec=-17;KCNQ2 pot conf=35*;Kir21 spec=-34;KCNQ2 W236L MoA=i
O=C(Nc1ccc(Oc2ccc3ccccc3c2)cc1)c1ccco1	11*	i	i	i	CHO-K1 Tl ctr=10*;KCNQ1 pot spec=10*;KCNQ2 pot conf=28*;Kir21 spec=-17;KCNQ2 W236L MoA=7.7%*
Cc1noc(C)c1COc1cccc(C(=O)NCCc2c[nH]c3ccccc23)c1	0.11	i	·	·
Cc1ccc(-c2cc(C(=O)NCCCN3CCOCC3)c3ccccc3n2)cc1	0.19	i	·	·
CC(C)NC(=O)C1(S(=O)(=O)c2ccccc2)CC=CC1	1.5	i	·	·
O=C(Nc1cccc(F)c1)N(Cc1ccc(Cl)cc1)CC(O)C(F)(F)F (stereo not given)	6.7*	i	i	i	CHO-K1 Tl ctr=-1;KCNQ1 pot spec=40*;KCNQ2 pot conf=14*;Kir21 spec=-27;KCNQ2 W236L MoA=i
O=C1NC(c2ccccc2)=C(c2nc3ccccc3s2)C(c2ccc(O)cc2)N1 (stereo not given)	15*	i	i	i	CHO-K1 Tl ctr=-20;KCNQ1 pot spec=-1;KCNQ2 pot conf=11*;Kir21 spec=-33;KCNQ2 W236L MoA=i
CC1CCc2sc(C(=O)NN=C3CCC(c4ccccc4)CC3)cc2C1 (stereo not given)	0.75	i	·	·
